Assay [1] in a line: antimalarial activity against Dd2 strain (AID 2302;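 active = growth inhibition above 50% at the single 2 µM test dose, taken to imply half-maximal potency below 2 µM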;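 note: 0% = DMSO untreated growth and 100% = chloroquine plus artemisinin killed control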). The following applies: P. falciparum Dd2 in RBCs, LDH growth readout, 72 h; at 2 µM; active compounds read high.
Assay [2] is described as follows: HepG2 cytotoxicity, primary screen, cytotoxicity control for P. falciparum antimalarial project, cell-based, ATP luminescence (AID 2303;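 active = inhibition above 50%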;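 note: 0% = DMSO wells and 100% = digitonin-killed cells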). The following applies: HepG2 viability, 24-48 h, at 10 µM, active compounds read high.
Assay [3] addresses L-lactate dehydrogenase (Plasmodium falciparum (isolate CDC / Honduras)) (UniProt Q27743). The assay is described as follows: PfLDH activity inhibition – cell lysate, 3D7 strain, counter-screen for P. falciparum growth inhibition project (AID 2304).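 Note: 0% = vehicle and 100% = reference inhibitor.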 Particulars: P. falciparum 3D7 crude extract, LDH APAD/NBT absorbance; at 2 µM; active compounds read high. Background: A counterscreen serves to expose hits that act by an unwanted route or on another target.

Assay [4] is described as follows: inhibition of 3D7 malaria parasite growth – strain 3D7 (AID 2306).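 Note: 0% = DMSO wells and 100% = chloroquine plus artemisinin control wells.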 Particulars: P. falciparum 3D7 erythrocytic growth, LDH absorbance, 72 h; at 2 µM; active compounds read high.
The target in assay [5] is Calcium-dependent protein kinase 1 (Plasmodium falciparum (isolate 3D7)) (UniProt P62344). The assay is described as follows: PfCDPK1 kinase inhibitors, biochemical, TCAMS library (AID 1159585; cut-off not given, nearly all actives have IC50 up to about 0.98 µM;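 note: inhibitors leave more ATP so luminescence rises with inhibition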). Particulars: recombinant PfCDPK1, Kinase-Glo ATP depletion luminescence.
Sequence of Calcium-dependent protein kinase 1 (Plasmodium falciparum (isolate 3D7)) (P62344 whole entry, looked up): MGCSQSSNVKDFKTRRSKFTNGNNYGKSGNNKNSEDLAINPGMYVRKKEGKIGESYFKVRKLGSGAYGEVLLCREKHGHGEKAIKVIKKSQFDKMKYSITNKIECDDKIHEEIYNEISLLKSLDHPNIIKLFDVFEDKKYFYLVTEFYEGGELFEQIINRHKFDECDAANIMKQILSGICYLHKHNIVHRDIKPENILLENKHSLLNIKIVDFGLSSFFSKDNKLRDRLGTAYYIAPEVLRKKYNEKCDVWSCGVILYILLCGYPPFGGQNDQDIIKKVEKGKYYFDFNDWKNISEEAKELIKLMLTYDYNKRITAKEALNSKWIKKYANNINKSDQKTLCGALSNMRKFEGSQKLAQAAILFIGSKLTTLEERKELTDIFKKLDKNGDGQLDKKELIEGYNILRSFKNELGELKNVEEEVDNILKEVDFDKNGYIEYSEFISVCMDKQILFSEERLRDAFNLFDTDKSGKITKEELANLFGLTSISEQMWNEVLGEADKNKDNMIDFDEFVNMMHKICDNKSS
Assay [6] has as its target Plasmodium falciparum protein kinase 6 (PK6, PF3D7_1337100) (UniProt Q8IDW1). The assay is described as follows: PfPK6 kinase inhibitors, biochemical, TCAMS library (AID 1159586). Particulars: recombinant PfPK6, Kinase-Glo ATP depletion luminescence.
Assay [7] addresses Protein kinase 7 (PK7), Plasmodium falciparum 3D7 (PF3D7_0213400) (UniProt Q7YTF7). The assay is described as follows: inhibition of Plasmodium PK7 catalytic activity – biochemical, TCAMS antimalarial set, Kinase-Glo luminescence (AID 1159587). The following applies: recombinant PfPK7, Kinase-Glo ATP depletion luminescence.
Assay [8] concerns the target Calcium-dependent protein kinase 4 (Plasmodium falciparum (isolate 3D7)) (UniProt Q8IBS5). The experiment in a line: PfCDPK4 kinase inhibitors, biochemical, TCAMS library (AID 1159588; cut-off not given, nearly all actives have IC50 up to about 0.91 µM). Particulars: recombinant PfCDPK4, Kinase-Glo ATP depletion luminescence. Background: Kinase-Glo reads ATP consumption through a luciferase reaction.

The values that follow come from PubChem BioAssay.

Broadly, the inhibition is the drop in the measured response relative to a control, in per cent.

Unmarked numbers belong to inactive results. For part of these data: Measured potencies and affinities stand elsewhere. Calls of active or inactive are those of the source. Unless noted, the rule behind the calls is not given here.

Sequence of L-lactate dehydrogenase (Plasmodium falciparum (isolate CDC / Honduras)) (Q27743 whole entry, looked up): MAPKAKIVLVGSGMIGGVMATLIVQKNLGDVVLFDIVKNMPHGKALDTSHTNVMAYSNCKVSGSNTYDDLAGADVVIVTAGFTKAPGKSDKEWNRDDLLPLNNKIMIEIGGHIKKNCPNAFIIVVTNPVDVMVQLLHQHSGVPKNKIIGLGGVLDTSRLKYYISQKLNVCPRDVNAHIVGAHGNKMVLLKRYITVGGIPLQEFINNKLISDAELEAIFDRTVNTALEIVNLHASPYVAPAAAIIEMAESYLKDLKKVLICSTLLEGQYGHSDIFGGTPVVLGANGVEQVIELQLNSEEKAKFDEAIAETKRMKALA
Sequence of Plasmodium falciparum protein kinase 6 (PK6, PF3D7_1337100) (Q8IDW1 1-305): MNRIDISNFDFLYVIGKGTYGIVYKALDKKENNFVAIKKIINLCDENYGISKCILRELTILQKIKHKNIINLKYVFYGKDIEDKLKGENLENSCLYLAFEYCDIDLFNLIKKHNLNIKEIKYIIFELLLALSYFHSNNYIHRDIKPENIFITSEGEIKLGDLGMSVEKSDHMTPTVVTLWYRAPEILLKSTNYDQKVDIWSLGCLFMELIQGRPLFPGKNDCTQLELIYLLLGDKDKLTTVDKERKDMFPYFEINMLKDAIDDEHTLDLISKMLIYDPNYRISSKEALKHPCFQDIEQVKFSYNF
Sequence of Protein kinase 7 (PK7), Plasmodium falciparum 3D7 (PF3D7_0213400) (Q7YTF7 1-343): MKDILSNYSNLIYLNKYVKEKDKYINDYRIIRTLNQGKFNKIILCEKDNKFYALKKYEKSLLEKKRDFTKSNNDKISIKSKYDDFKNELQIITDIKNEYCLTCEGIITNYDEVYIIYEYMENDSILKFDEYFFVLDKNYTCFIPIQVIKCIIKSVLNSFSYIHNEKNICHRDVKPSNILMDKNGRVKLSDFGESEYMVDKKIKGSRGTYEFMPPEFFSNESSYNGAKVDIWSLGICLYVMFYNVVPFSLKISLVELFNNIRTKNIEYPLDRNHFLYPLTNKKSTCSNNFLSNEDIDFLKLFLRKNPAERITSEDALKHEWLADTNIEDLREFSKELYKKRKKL
Sequence of Calcium-dependent protein kinase 4 (Plasmodium falciparum (isolate 3D7)) (Q8IBS5 whole entry, looked up): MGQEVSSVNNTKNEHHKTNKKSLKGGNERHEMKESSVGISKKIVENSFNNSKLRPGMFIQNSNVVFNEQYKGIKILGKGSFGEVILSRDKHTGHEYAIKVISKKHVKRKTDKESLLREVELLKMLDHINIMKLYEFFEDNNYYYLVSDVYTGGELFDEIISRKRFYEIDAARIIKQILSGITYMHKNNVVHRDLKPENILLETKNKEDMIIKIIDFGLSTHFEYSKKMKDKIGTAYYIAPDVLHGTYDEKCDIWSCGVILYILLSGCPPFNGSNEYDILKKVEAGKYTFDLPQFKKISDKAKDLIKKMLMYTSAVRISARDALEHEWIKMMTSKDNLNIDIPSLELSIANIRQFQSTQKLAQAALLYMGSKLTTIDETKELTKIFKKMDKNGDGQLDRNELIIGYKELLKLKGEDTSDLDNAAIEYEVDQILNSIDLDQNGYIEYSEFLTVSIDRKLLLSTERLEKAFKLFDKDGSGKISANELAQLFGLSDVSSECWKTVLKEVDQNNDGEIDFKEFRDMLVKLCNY

Consider `CCN(CC)CCN(Cc1ccc(-c2ccc(C(F)(F)F)cc2)nc1)C(=O)Cn1cc(Cc2cnn(C)c2)c(=O)n2nc(-c3ccccc3)cc12`, for which the results for the growth inhibition in assay [1] and in assay [4] were 95% (active) and 97% (active), respectively. Also, the inhibition in assay [2] is 35%; in assay [3], -3%. In addition, the result in assay [5], in assay [6], in assay [7] and in assay [8] was inactive.
As for `c1ccc(CN2CCC(NCc3ccccc3-c3cccc(CNCc4ccc5c(c4)OCO5)c3)CC2)cc1`, the values for the growth inhibition in assay [1] and in assay [4] were 69% (active) and 102% (active), respectively. For the same compound, the values for the inhibition in assay [2] and in assay [3] were 37% and 4%, respectively. The result in assay [5], in assay [6], in assay [7] and in assay [8] was inactive.
Turning to `CCOC(=O)C(C#N)NC(=O)C=Cc1ccccc1` (centres undefined), the growth inhibition in assay [1] was 9%; in assay [4], 96% (active). Besides, the inhibition in assay [2] was -7%; in assay [3], 6%. The result in assay [5], in assay [6], in assay [7] and in assay [8] was inactive.
As for `CC1=C(C(=O)Nc2cc3cn[nH]c3cc2F)C(c2cccc(O)c2F)CC(=O)N1` (centres undefined), the growth inhibition is 98% (active) in assay [1] and 97% (active) in assay [4]. Also, the inhibition in assay [2] is 1%; in assay [3], -2%. Besides, the result in assay [5], in assay [6], in assay [7] and in assay [8] was inactive.
`CC1(CCc2ccccc2)N=C(N)N(Cc2ccccc2)C(=O)C1c1ccc(Cl)c(Cl)c1` (centres undefined): the growth inhibition in assay [1] was 96% (active); in assay [4], 97% (active). Moreover, the inhibition is 100% (active) in assay [2] and -4% in assay [3]. In addition, the outcome in assay [5], in assay [6], in assay [7] and in assay [8] was inactive.
On to `COc1ccccc1CNc1ncc(-c2ccsc2)c(-c2nccs2)n1`, for which the values for the growth inhibition in assay [1] and in assay [4] were 84% (active) and 91% (active), respectively. The inhibition in assay [2] is 14%; in assay [3], 2%. The outcome in assay [5], in assay [6], in assay [7] and in assay [8] was inactive.
Turning to `Cc1cccc2[nH]c(-c3cccc(-c4ccc(NC(=O)Cc5ccccn5)cc4)c3)nc12`, the growth inhibition in assay [1] was 57% (active); in assay [4] it was 94% (active). Moreover, the results for the inhibition in assay [2] and in assay [3] were 25% and 3%, respectively. In addition, the result in assay [5], in assay [6], in assay [7] and in assay [8] was inactive.
For `O=C(Nc1ccc(F)cc1F)NC1CCN(c2ccnc3cc(Cl)ccc23)C1` (centres undefined), the growth inhibition in assay [1] was 82% (active); in assay [4] it was 100% (active). The inhibition in assay [2] is 25%; in assay [3] it was 1%. The result in assay [5], in assay [6], in assay [7] and in assay [8] was inactive.
Regarding `FC(F)(F)c1ccc2nc(-c3cccc(-c4cccc(CNCCc5ccncc5)c4)c3)[nH]c2c1`, the growth inhibition in assay [1] was 97% (active); in assay [4], 99% (active). In addition, the inhibition in assay [2] was 31%; in assay [3] it was -8%. The result in assay [5], in assay [6], in assay [7] and in assay [8] was inactive.
Regarding `COc1ccc(CNC2CCN(C)CC2)cc1-c1ccc(S(=O)(=O)NCC2CCCO2)s1` (centres undefined), the growth inhibition was 18% in assay [1] and 95% (active) in assay [4]. Also, the inhibition in assay [2] was 18%; in assay [3] it was 5%. For the same compound, the outcome in assay [5], in assay [6], in assay [7] and in assay [8] was inactive.
Consider `CCOC(=O)c1cn(CC)c2cc(OCc3ccccc3)ccc2c1=O`, for which the growth inhibition in assay [1] was 96% (active); in assay [4], 97% (active). Further, the inhibition in assay [2] and in assay [3] was 2% in each case. For the same compound, the result in assay [5], in assay [6], in assay [7] and in assay [8] was inactive.
Turning to `Fc1cccc(-c2ccc3c(c2)CC(NCc2c[nH]c4cnccc24)C3)c1` (centres undefined), the growth inhibition was 68% (active) in assay [1] and 100% (active) in assay [4]. Also, the inhibition in assay [2] is 24%; in assay [3] it was -1%. Also, the result in assay [5], in assay [6], in assay [7] and in assay [8] was inactive.
With `COc1ccc(CNC(=O)NC2CCN(c3ccnc(Nc4cc(OC)c(OC)c(OC)c4)n3)C2)cc1` (centres undefined), the growth inhibition in assay [1] is 90% (active); in assay [4] it was 91% (active). Further, the inhibition in assay [2] was -2%; in assay [3], 3%. The outcome in assay [5], in assay [6], in assay [7] and in assay [8] was inactive.
On to `CN(C(=O)c1snnc1-c1ccccc1)C1CCN(CCCCCNC(=O)/C=C/c2ccc(Cl)c(Cl)c2)CC1`, for which the growth inhibition in assay [1] is 58% (active); in assay [4] it was 96% (active). The values for the inhibition in assay [2] and in assay [3] were 44% and 4%, respectively. Moreover, the result in assay [5], in assay [6], in assay [7] and in assay [8] was inactive.
In the case of `N#Cc1ccc(C=CC(=O)NC2CCC(CCN3CCc4ccc(-c5cnccn5)cc4CC3)CC2)cc1` (centres undefined), the results for the growth inhibition in assay [1] and in assay [4] were 87% (active) and 100% (active), respectively. The inhibition in assay [2] is 37%; in assay [3] it was -5%. In addition, the outcome in assay [5], in assay [6], in assay [7] and in assay [8] was inactive.
Consider `NC(=O)C1CCN(Cc2ccc(-c3ccc(-c4nc5ccc(C(F)(F)F)cc5[nH]4)cc3)cc2)CC1`, for which the growth inhibition was 90% (active) in assay [1] and 100% (active) in assay [4]. Moreover, the inhibition in assay [2] was 25%; in assay [3], -1%. Further, the result in assay [5], in assay [6], in assay [7] and in assay [8] was inactive.
Take `COc1cc(Br)c(S(=O)(=O)n2cc(CN3CCC(N)CC3)c3cc(Cl)ccc32)cc1OC`: the results for the growth inhibition in assay [1] and in assay [4] were 32% and 99% (active), respectively. The inhibition in assay [2] is 27%; in assay [3] it was -4%. For the same compound, the outcome in assay [5], in assay [6], in assay [7] and in assay [8] was inactive.
`Cc1cc(NCC2CCN(CC3CCCCC3)C2)nc(Nc2ccc(Cl)cc2)n1` (centres undefined): the growth inhibition in assay [1] is 74% (active); in assay [4] it was 101% (active). Further, the inhibition in assay [2] is 2%; in assay [3], -3%. Besides, the outcome in assay [5], in assay [6], in assay [7] and in assay [8] was inactive.
